Among all 350,000 compounds or so, about 31,000 (8.9%) were called active. Inconclusive results (about 15%) are left out. Calls follow the shape of the dose curve; as a rule, active = well fitted inhibition curve with a large enough effect; inconclusive = small, poorly fitted or top-dose-only effect; inactive = no such curve, though single readings can be large or run the other way. The entries come from a sample that favours actives as a whole. A call without a number means that no potency is given here.
Target: Histone-lysine N-methyltransferase EHMT2 (Homo sapiens) (UniProt Q96KQ7)
Sequence (Q96KQ7 913-1193 limits assumed): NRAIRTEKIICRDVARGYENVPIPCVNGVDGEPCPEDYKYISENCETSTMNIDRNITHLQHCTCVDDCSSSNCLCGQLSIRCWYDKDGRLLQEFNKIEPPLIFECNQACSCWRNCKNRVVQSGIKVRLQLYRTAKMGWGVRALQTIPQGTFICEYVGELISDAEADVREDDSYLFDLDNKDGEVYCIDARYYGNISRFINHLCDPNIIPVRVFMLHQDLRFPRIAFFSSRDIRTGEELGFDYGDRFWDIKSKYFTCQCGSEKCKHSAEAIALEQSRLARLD
Test: qHTS Assay for Inhibitors of Histone Lysine Methyltransferase G9a; also: nearly all actives have a fitted effect of over 75% in size
Details: G9a H3K9 monomethylation, AlphaScreen, 2 h; series mostly up to 59 µM
Summary of the method: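 Chemiluminescent proximity detection of H3K9 monomethylation, read after 10 min bead incubation in the dark. Reaction: 20 nM G9a, 500 nM biotin-H3K9 peptide, 20 uM SAM cofactor, 2 h, room temperature, following 15 min enzyme-compound preincubation.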
Potency is read from the fitted curve at half-maximal effect.

Row | Structure (SMILES) | Potency | activity, negative = inhibition
1 | O=C(Nc1cc(C(F)(F)F)ccc1Cl)c1nc2ccccc2nc1N1CCCCC1 | inactive | 
2 | COc1ccc(S(=O)(=O)N2CCOCC2)cc1NC(=O)Cc1c(F)cccc1Cl |  | 17.5% [at 12.7 µM] (inactive)
3 | CCC(C)(C)n1nnnc1C(c1ccccc1OC)N1CCSCC1 (stereo not given) | inactive | 
4 | CCOc1ccc(CCNC(=O)CSc2cc(=O)n(C)c3ccc(Cl)cc23)cc1OCC | inactive | 
5 | CC(C)=C1C2CCC1C1C(=O)N(NC(=O)c3ccco3)C(=O)C21 (stereo not given) | inactive | 
6 | O=C1CCN(C(=O)Nc2ccccc2)N1 | 7.94 µM (active) | 
7 | O=C(Oc1ccc(C(=S)N2CCOCC2)cc1)c1ccc(F)cc1 | 35.5 µM (active) | 
8 | COc1cc(C2C3C(=O)N(c4ccccc4)C(=O)C3ON2c2ccccc2)ccc1O (stereo not given) | inactive | 
9 | CCOc1ccc(C2C(C(=O)O)c3ccccc3C(=O)N2CCN2CCOCC2)cc1 (stereo not given) |  | 1.66% [at 12.7 µM] (inactive)
10 | Cc1ccc(-c2nn3c(=O)cc(CN4CCN(C(=O)Nc5cccc(C(F)(F)F)c5)CC4)nc3s2)cc1 | inactive | 
11 | C/C(=N\NC(=O)c1ccccc1F)c1ccccn1 |  | 36.1% [at 102 µM] (inactive)
12 | CC1=C(C(N)=O)C(c2ccc(Br)cc2)n2ncnc2N1 (stereo not given) | inactive | 
13 | CCOC(=O)c1ccc(NC(=O)C2CCN(S(=O)(=O)c3ccc4c(c3)CCCC(=O)N4)CC2)cc1 | inactive | 
14 | COCCN(Cc1ccccc1)C(=O)Cc1ccc(S(=O)(=O)N2CCOCC2)s1 |  | -3.78% [at 12.7 µM] (inactive)
15 | O=c1oc(/C=C/c2ccccc2)nc2ccccc12 | inactive | 
16 | Cc1ccc(NC(=O)c2sc3nc(N)c(C#N)cc3c2N)cc1 | 7.94 µM (active) | 
17 | Cc1sc2nc(SCCO)n(-c3ccccc3)c(=O)c2c1C | inactive | 
18 | Cc1ccc(S(=O)(=O)c2nc(-c3cccs3)oc2NCc2cccnc2)cc1 | 25.1 µM (active) | 
19 | CCSc1ncc(Cl)c(C(=O)Nc2cc(C)ccc2C)n1 | inactive | 
20 | COc1cc(-c2nnn(CC(=O)NCc3ccccc3)n2)cc(OC)c1OC | inactive | 

Row | Structure (SMILES) | Potency | activity, negative = inhibition
21 | COc1ccc(-c2nc(CN3CCC(C(=O)NCc4ccccc4)CC3)c(C)o2)cc1OC | inactive | 
22 | Cn1cnc([N+](=O)[O-])c1Sc1ccccc1 | inactive | 
23 | COc1ccc(S(=O)(=O)NCc2cccn2Cc2cccc(C)c2)cc1 | inactive | 
24 | C=CCn1c(-c2sc(-c3ccccc3)nc2C)n[nH]c1=S | 3.16 µM (active) | 
25 | O=C(Nc1ccc(S(=O)(=O)N2CCCCC2)cc1)c1cnccn1 | inactive | 
26 | O=C(Nc1ccc(S(=O)(=O)NCC2CCCO2)cc1)c1ccc(F)cc1 (stereo not given) | inactive | 
27 | CCOC(=O)c1c(NC(=S)NC(=O)c2ccco2)sc2c1CCCC2 | inactive | 
28 | CCCn1ccc2c(OCC(=O)NCc3ccc(F)cc3)cccc2c1=O | inactive | 
29 | CCCC1C(=O)N2C(N(C)C)=Nc3ccc(C)cc3N2C1=O (stereo not given) | 3.55 µM (active) | 
30 | CCCCNC(=O)CSc1nnc(-c2ccco2)n1C | inactive | 
31 | CCCCCn1c(=O)[nH]c2cc(C(=O)NCCN(C)CCCC)ccc2c1=O | inactive | 
32 | Nc1c(N(CCCO)C(=O)C2CCCC2)c(=O)[nH]c(=O)n1Cc1ccccc1 | inactive | 
33 | COC(=O)C1=C(C(=O)OC)[C@@H]2N(C)c3ccccc3[C@@]23C[C@@H](C(=O)OC)N(C(C)=O)C3=N1 | inactive | 
34 | COC(=O)c1cc(C)sc1NC(=O)CC1Nc2ccccc2NC1=O (stereo not given) | 50.1 µM (active) | 
35 | CC(c1nnc(SCC(=O)Nc2sccc2C#N)n1-c1ccc(Cl)cc1)N(C)C (stereo not given) | 50.1 µM (active) | 
36 | CNc1ccc([N+](=O)[O-])cc1C(=O)O | inactive | 
37 | CCN(CC)c1ccc(NC(=O)c2ccc(Cl)nc2)cc1 | 10 µM (active) | 
38 | O=C(CCc1nc(CN2CCN(S(=O)(=O)c3ccc(Cl)cc3)CC2)no1)N1CCCCC1 | inactive | 
39 | COC(=O)/C=C\C(=O)Nc1cccc([N+](=O)[O-])c1 | 1.41 µM (active) | 
40 | CC(C)NC(=O)C(=O)N/N=C/c1ccco1 | inactive | 

Row | Structure (SMILES) | Potency | activity, negative = inhibition
41 | S=C(NCCc1ccccc1)NCC1CCCO1 (stereo not given) | inactive | 
42 | O=c1oc2ccccc2cc1-c1cn(-c2ccccc2)c(=S)[nH]1 | 1.41 µM (active) | 
43 | O=C1N/C(=C/c2cccn2-c2ccccc2)C(=O)N1c1cccc(Cl)c1 | 1 µM (active) | 
44 | O=C1/C(=C\c2ccsc2)NC(=S)N1c1ccccc1 | 50.1 µM (active) | 
45 | COCCNC(=O)CCCN1C(=O)c2ccccc2Sc2ncccc21 | inactive | 
46 | CC(NC(=O)c1cc(Sc2ccc(F)cc2F)nc2ccccc12)c1ccccc1 (stereo not given) | inactive | 
47 | COCCNc1cc(-c2ccccc2)nc2cc(-c3cccc(F)c3)nn12 | inactive | 
48 | CCOC(=O)N1CCC(NC(=O)c2cnn(-c3cccc(C)c3)c2C2CCN(C(=O)OC(C)(C)C)CC2)CC1 | inactive | 
49 | O=c1c2ccccc2nc2n1C(CSCc1cccc(C(F)(F)F)c1)CS2 (stereo not given) | inactive | 
50 | COc1ccnc2c1c(=O)n(Cc1cccc(F)c1)c(=O)n2C | inactive | 
51 | Cc1cccc(N2CCN(C(=O)c3ccc4c(c3)CCN4S(=O)(=O)c3ccccc3)CC2)c1C | inactive | 
52 | O=C(c1ccco1)n1nc(-c2ccc(Cl)cc2)nc1NCc1ccccc1 | inactive | 
53 | CCN(CC(=O)Nc1ccccc1C(=O)NC1CC1)Cc1cccs1 | inactive | 
54 | O=C(Nc1ccc(N2CCCC2=O)cc1)c1cncc(Br)c1 | inactive | 
55 | O=C(c1cc(COc2ccc(F)cc2F)on1)N1CCOCC1 | inactive | 
56 | COC(=O)c1ccc(CSc2ccc3nnc(-c4ccccc4)n3n2)o1 | inactive | 
57 | CCOC(=O)C(C)n1cnc2c(nnn2-c2cccc(OC)c2)c1=O (stereo not given) |  | 24% [at 102 µM] (inactive)
58 | CCC(NC(=O)C1CCCC1)c1ccc(C)cc1 (stereo not given) | inactive | 
59 | CC(C)(Oc1ccc(Cl)cc1)C(=O)OCC(=O)NCCc1ccc(S(N)(=O)=O)cc1 |  | -29.2% [at 102 µM] (inactive)
60 | Cc1nc2ccc(NC(=S)N3CCC(C)CC3)cc2nc1C | 44.7 µM (active) | 

From PubChem BioAssay AID504332 (National Center for Advancing Translational Sciences (NCATS), 2011)
